Giardia FBPA inh = inhibitors of Giardia lamblia fructose-1,6-bisphosphate aldolase. A8B2U2. purified Giardia FBPA. Potency, µM (series often up to 59.6 µM), usual class: inhibitors. 0.71% of 290,000 active. AID 2451; note: nearly all actives have a fitted effect of over 55% in size
Target sequence (A8B2U2 whole entry, looked up): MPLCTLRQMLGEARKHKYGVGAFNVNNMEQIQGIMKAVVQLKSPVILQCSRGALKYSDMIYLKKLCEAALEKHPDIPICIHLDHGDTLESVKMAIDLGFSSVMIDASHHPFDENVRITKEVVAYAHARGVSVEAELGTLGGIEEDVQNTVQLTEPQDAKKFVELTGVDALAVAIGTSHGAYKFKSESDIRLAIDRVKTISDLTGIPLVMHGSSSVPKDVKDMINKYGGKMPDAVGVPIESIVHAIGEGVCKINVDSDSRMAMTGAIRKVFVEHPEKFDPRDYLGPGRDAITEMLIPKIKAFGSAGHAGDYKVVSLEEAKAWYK
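Giardia FBPA (40 nM reagent) was preincubated 10 min at RT with compound (up to 57.5 uM final), then substrate plus GAPDH/TPI/NAD/arsenate coupling system with diaphorase/resazurin was added; resorufin fluorescence (525/598 nm) was read after 20 min.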
RE007 growth inh = less growth of the S. pombe RE007 Vpr strain. Potency, µM (series often up to 92.2 µM), actives largely listed as inhibitors. 0.21% of 360,000 active. S. pombe RE007 Vpr strain, BacTiter-Glo ATP luminescence, 24 h; active = well fitted falling curve with a large enough effect; inconclusive = small, poorly fitted or top-dose-only effect; inactive = no such curve, though single readings can be large or run the other way; note: nearly all actives have a fitted effect of over 50% in size
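Fission yeast RE007 carrying one integrated HIV-1 vpr copy, seeded at OD 0.01 in PMG+AL medium with 23 nL pinned compound. Grown 24 h at 30 degrees; viability read by BacTiter-Glo luminescence after 5 min.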
LmPK inh = blocks Leishmania mexicana pyruvate kinase activity. Q27686. AID 1721. Potency, µM (titrated, usually from 57.5 µM), actives largely listed as inhibitors. 0.37% of 290,000 active. purified LmPK, Kinase-Glo ATP luminescence, 1 h
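qHTS format; LmPK 0.1 nM; substrates PEP 0.5 mM and ADP 0.1 mM. One-hour room-temperature incubation, then coupled luciferase luminescence; 0.5 nM enzyme wells mark activation.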
Cycloheximide cs = counter-screen for Shiga toxin inhibitors: cycloheximide protein synthesis inhibition; 12% of 300,000 active; cell reporter, cycloheximide protein synthesis inhibition counterscreen; max response, %; in the data active = max response mostly above about 13%, no sharp cut-off; inactive = mostly below about 14%; note: read at 38.3 µM for the half of the compounds with a filed dose
Shiga toxin inh = blocks Shiga toxin action in Vero cells | Vero cells, Shiga toxin protein synthesis inhibition reporter | inhibition, % at 38.7 µM | 9.2% of 290,000 active | AID 2315; in the data active = inhibition mostly above about 28%, no sharp cut-off; inactive = mostly below about 43%
TbPYK inhibitor = inhibitors of Trypanosoma brucei pyruvate kinase. TbPYK enzyme, Kinase-Glo Plus ATP luminescence, 45 min. Potency, µM (series often up to 76.8 µM), actives largely listed as inhibitors. 0.12% of 410,000 active. AID 624173; note: nearly all actives have a fitted effect of over 50% in size
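Assay buffer: 50 mM TEA pH 7.2, 100 mM KCl, 10 mM MgCl2, 0.05% BSA, 0.01% Tween-20. Pyruvate kinase from T. brucei plus substrate met compound, then ADP (130 uM final). Luminescence was read post 45 min RT.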
Hits are given with their value; . = inactive; ? = inconclusive; / = not tested or not shown; [ ] = remark or other dose. This excerpt belongs to a sample that is enriched for hits. Unless noted, calls come from the whole dose curve; as a rule, active = well fitted curve in the direction sought with a large enough effect; inconclusive = small, poorly fitted or top-dose-only effect, or another doubt; inactive = no such curve, though single readings can be large; an effect the other way counts as inactive or inconclusive.

SMILES	Giardia FBPA inh	RE007 growth inh	LmPK inh	Cycloheximide cs	Shiga toxin inh	TbPYK inhibitor
Cc1n[nH]c(C)c1N=Nc1ccc(Br)cc1	.	?	.	27.0	.	.
O=C(Cn1c(=O)n(CCc2ccccc2)c(=O)c2cccnc21)Nc1ccc(F)cc1	/	/	/	/	/	.
COc1ccc(CC(=O)Nc2cc(S(=O)(=O)N3CCOCC3)ccc2N2CCOCC2)cc1OC	/	.	/	/	/	.
CN(CC(=O)Nc1ccccc1Br)C(=O)CCC1CCCC1	/	.	.	56.8	44.9	.
COc1ccc2c(c1)CCc1c(C(=O)N(C)c3ccccc3)noc1-2	.	.	.	49	123	.
FC(F)Oc1ccc(NC(=S)NCc2ccccc2)cc1	.	.	.	11.3	36.8	.
Nc1nc(SCc2ccc(Cl)c(Cl)c2)n[nH]1	.	.	.	.	.	.
Cn1c(/C=C/c2ccc(Cl)cc2)nc2ccccc2c1=O	.	.	.	24.5	46.2	?
CCc1ccc(NC(=O)c2cc(-c3cccs3)on2)cc1	.	.	.	38	100	.
COC(=O)c1cc(OC)nc2ccc(Br)cc12	.	.	.	.	.	.
Clc1ccc(-c2csc(N/N=C\c3cccnc3)n2)cc1	.	.	.	28	.	.
Cc1ccc(-c2cc(N)n3nc(-c4ccc(C)cc4)cc3n2)cc1	.	.	.	.	.	.
CCN(CC)c1cc2c(cc1F)c(=O)c(S(=O)(=O)c1ccc(OC)cc1)cn2Cc1ccccc1	/	/	/	/	/	.
O=C(NCCc1ccc(Cl)cc1)c1ccc(Br)s1	.	.	.	45	55	.
N=c1cc(C2(O)CCCCC2)n2c(nc3ccccc32)s1	.	.	.	48	89	.
COc1ccccc1OCCCn1c(=O)oc2ccccc21	.	.	.	23.5	42.9	.
CCC1CCCCN1S(=O)(=O)c1cc2c(cc1C)NC(=O)CO2 (centres undefined)	/	/	/	/	/	.
CCCn1c(=O)c(C(=O)Nc2ccccc2N)c(O)c2ccccc21	/	.	/	/	/	.
CSc1nc(N)nc(SCC(=O)Nc2ccc(Cl)cc2)c1C#N	.	.	.	20	43	.
COc1ccc(N2CCN(C(=O)Cc3noc4ccc(C)cc34)CC2)cc1	/	/	/	/	/	.
CCOc1ccc(OCc2ccc(C(=O)N3CCc4ccccc4C3)o2)cc1	.	.	.	.	.	.
COc1cc(-c2nc(-c3cccc(Cl)c3)c(-c3ccccc3)[nH]2)cc(OC)c1OC	/	/	/	/	/	.
CCn1c(SC)nc2c([nH]c3ccccc32)c1=O	/	/	/	/	/	.
Cc1ccccc1C(=O)Nc1nnc(SCc2cc(=O)n3ccccc3n2)s1	/	/	/	/	/	.
CCOC(=O)[C@]12CCCC=C1N(CCC1=CCCCC1)C(=O)[C@H](CC(=O)NCc1ccccc1)C2	/	.	/	/	/	/
SMILES	Giardia FBPA inh	RE007 growth inh	LmPK inh	Cycloheximide cs	Shiga toxin inh	TbPYK inhibitor
CCN(CC)S(=O)(=O)c1cc(NC(=O)Cn2ncc(Cl)c(Cl)c2=O)ccc1C	.	.	.	32	.	.
O=C(Cc1ccccc1)Nc1ccc(NC(=O)c2ccco2)nc1	.	.	.	44	105	.
CCS(=O)(=O)Nc1ccc(-c2nc3cccnc3s2)cc1	.	.	.	40.7	73.4	.
Cc1ccc(-c2nnc(SCc3cccc(C#N)c3)o2)cc1	/	/	/	/	/	.
Cc1ccccc1-c1nc2cc(NC(=O)COc3ccc(F)cc3)ccc2o1	/	/	/	/	/	.
O=C(COC(=O)c1ccccc1Nc1ccc(SC(F)F)cc1)NC1CC1	.	.	.	73	75	.
Nc1nc(-c2ccccc2Cl)cs1	/	.	/	/	/	.
CCOC(=O)c1cc2c(=O)c3ccccc3oc2nc1C	.	.	.	40	103	.
CC(C)NC(=O)CCC(=O)N1Cc2ccccc2Oc2ncccc21	/	/	/	/	/	.
CN(C)c1nc(NCc2ccccc2)nc(N/N=C/c2ccccc2F)n1	.	/	.	.	.	/
O=C(Nc1ccc(-c2ccc([N+](=O)[O-])cc2)cc1)c1ccccc1F	.	.	.	.	.	.
COc1ccc2oc(C(=O)Nc3ccccn3)c(C)c2c1	.	.	.	57	66	.
Cc1c(C)c2ccc(OCC(=O)Nc3ccccn3)cc2oc1=O	/	.	.	34	62	.
N#Cc1c2n(c(=S)n(-c3ccccn3)c1=O)CCCCC2	.	.	.	16	.	.
O=C(Nc1ccccn1)c1ccco1	/	.	.	45	.	.
Cc1nc2c(C(=O)NCc3ccccc3Cl)c[nH]n2c(=O)c1Cc1cccc(Cl)c1	/	/	/	/	/	.
O=C(CSc1ncnc2c1oc1ccccc12)Nc1ccccc1F	.	.	.	.	.	.
Oc1ccc2ccccc2c1/C=C/c1ccc2c(Br)cc(Br)c(O)c2n1	/	.	/	/	/	.
COc1ccc(C(=O)c2sc(Nc3ccccc3F)nc2N)cc1	.	.	.	41	86	.
COc1ccc(C(C)=O)cc1COC(=O)CSCC(=O)Nc1ccc(C)cc1	/	.	/	/	/	.
COc1ccc(CC(=O)N2CCCC(CNC(=O)c3ccccc3Cl)C2)cc1 (centres undefined)	.	.	.	.	33.1	.
CCOC(=O)N1N=C(c2ccc(C)cc2)CC1(O)C(F)(F)F (centres undefined)	.	.	.	15	36	.
COc1cc(CNc2ccc(C)c(C)c2)cc(OC)c1OC	?	.	.	.	.	.
O=C(NCc1ccccc1Cl)c1cc(-c2ccccc2)n[nH]1	/	/	/	/	/	.
N#Cc1ccc(Sc2ccccn2)c([N+](=O)[O-])c1	.	.	.	.	.	.
SMILES	Giardia FBPA inh	RE007 growth inh	LmPK inh	Cycloheximide cs	Shiga toxin inh	TbPYK inhibitor
O=C(Nc1ccccc1N1CCOCC1)c1ccc(N2CCCC2=O)cc1	/	.	/	/	/	.
CN(C)c1ccc(/C=N/NC(=S)NCc2ccccc2)cc1	.	.	.	24	.	.
CSc1nc2ccc(NC(=O)CSc3nnc(N)s3)cc2s1	.	.	.	33	.	.
Cc1ccc(-c2cc(C(=O)Nc3cc(C)ccc3O)no2)cc1	.	?	.	.	.	.
Clc1cccc(/C=N/Nc2nc(Cl)nc3ccccc23)c1	.	.	.	47.6	121.8	.
COc1ccc2c(c1)CCc1c(C(=O)NCc3ccco3)noc1-2	.	.	.	34	67	.
CC1=NN(c2ccccc2)C(=O)/C1=C/c1ccc[nH]1	.	.	.	21	78	.
Clc1ccc(-c2nnc(CCc3ccccc3)o2)c(Cl)c1	.	.	.	41	90	.

Screening data from PubChem BioAssay.
